This note sets out measurements from PubChem BioAssay (NCI).

About 83,000 compounds went through this panel and 20% of them were active in at least one assay; those are over-represented in the sample as a whole.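 The test compound was applied at a single concentration to cells in 96-well plates for 48 hours, and percent growth was recorded.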 Unmarked numbers belong to inactive results. The source made the active and inactive calls. How the source made its calls: active means growth percent below 10; inactive means the rest.

Some test systems named below: NCI-H23 lung; NCI-H226 lung; NCI-H322M lung; HOP-62 NSCLC; NCI-H460 lung; HOP-92 NSCLC; 786-0 renal; COLO 205 colon; DU-145 prostate; K-562 leukemia; MALME-3M melanoma; MDA-MB-231 breast; RXF 393 renal; SF-268 CNS; SF-295 CNS; M14 melanoma; SF-539 CNS; A549/ATCC NSCLC; UACC-257 melanoma.
Common to all, as to experiment: NCI-60 one-dose screen, 48 h (100 = growth as untreated, 0 = no growth, -100 = all killed)
What all share (settings): 10 µM unless noted

Take `COC(=O)[C@H](Cc1cn(C)cn1)NC(=O)[C@H](CC(C)C)NC(=O)Nc1cc(C(F)(F)F)cc(C(F)(F)F)c1`: the growth in the assay on NCI-H23 lung was -84.5% [100 µM] (active); in the assay on NCI-H226 lung, -54.7% [100 µM] (active); in the assay with NCI-H322M lung, -97.8% [100 µM] (active); in the assay on HOP-62 NSCLC, -100% [100 µM] (active); in the assay on NCI-H460 lung, -59.8% [100 µM] (active); in the assay on HOP-92 NSCLC, -98.2% [100 µM] (active). Further, the growth in the assay with 786-0 renal was -94.9% [100 µM] (active); with COLO 205 colon, -84.4% [100 µM] (active); in the assay on DU-145 prostate, -100% [100 µM] (active); in the assay on K-562 leukemia, -65.4% [100 µM] (active); in the assay on MALME-3M melanoma, -93.5% [100 µM] (active); with MDA-MB-231 breast, -94% [100 µM] (active). Moreover, the growth is -89.3% [100 µM] (active) in the assay on RXF 393 renal, -92.8% [100 µM] (active) with SF-268 CNS, -96.5% [100 µM] (active) with SF-295 CNS and -95.2% [100 µM] (active) with M14 melanoma.
As to `NNc1ccc(S(N)(=O)=O)cc1`, the growth in the assay on NCI-H23 lung was 90.7%; in the assay with NCI-H226 lung, 93.7%; in the assay with NCI-H322M lung, 110%; in the assay with HOP-62 NSCLC, 91.2%; with NCI-H460 lung, 107%; in the assay with HOP-92 NSCLC, 85.3%. Also, the growth in the assay on 786-0 renal was 103%; in the assay on COLO 205 colon, 105%; with DU-145 prostate, 121%; with K-562 leukemia, 109%; with MALME-3M melanoma, 104%; with RXF 393 renal, 105%. Moreover, the growth is 108% in the assay with SF-268 CNS, 105% in the assay with SF-295 CNS, 98.6% in the assay on SF-539 CNS and 101% in the assay on M14 melanoma.
For the compound `C[N+](C)(C)CCCCCCCCCC[N+](C)(C)C`, the growth in the assay on NCI-H23 lung is 88.7%; in the assay with NCI-H226 lung it was 95.6%; in the assay on NCI-H322M lung, 118%; with HOP-62 NSCLC, 96.2%; in the assay on NCI-H460 lung it was 98.2%; with HOP-92 NSCLC, 103%. Also, the growth is 103% in the assay with A549/ATCC NSCLC; 109% in the assay on 786-0 renal; 93% in the assay with MALME-3M melanoma; 83.6% in the assay with MDA-MB-231 breast; 101% in the assay on RXF 393 renal; 98.2% in the assay on SF-268 CNS. Also, the growth was 113% with SF-295 CNS, 119% in the assay on SF-539 CNS, 107% in the assay with UACC-257 melanoma and 97.1% in the assay with M14 melanoma.
As for `COc1ccc(-c2ccc(-c3ccc(C(=N)N)s3)s2)cc1`, the growth with NCI-H23 lung is -70.3% (active); with NCI-H226 lung it was -50.9% (active); in the assay with NCI-H322M lung, -93.4% (active); in the assay with HOP-62 NSCLC, -81.6% (active); in the assay on NCI-H460 lung it was -64.2% (active); in the assay on HOP-92 NSCLC, -64.2% (active). Moreover, the growth in the assay on 786-0 renal was -64.4% (active); with COLO 205 colon, -89.2% (active); in the assay with DU-145 prostate it was -95.5% (active); in the assay with K-562 leukemia it was -21.5% (active); in the assay on MALME-3M melanoma it was -61.4% (active); in the assay with MDA-MB-231 breast, -79.9% (active). In addition, the growth was -57.5% (active) in the assay on RXF 393 renal; -61.3% (active) in the assay on SF-268 CNS; -77.6% (active) with SF-295 CNS; -75.5% (active) with SF-539 CNS; -55.1% (active) in the assay with M14 melanoma.
Turning to `CCOC(=O)C(CCCCC(NC(C)=O)(C(=O)OCC)C(=O)OCC)(NC(C)=O)C(=O)OCC`, the growth with NCI-H23 lung was 103%; with NCI-H226 lung, 105%; in the assay with NCI-H322M lung, 105%; in the assay on HOP-62 NSCLC it was 102%; in the assay on NCI-H460 lung, 103%; in the assay with HOP-92 NSCLC, 94.9%. For the same compound, the growth in the assay with 786-0 renal is 99.4%; in the assay on COLO 205 colon it was 107%; in the assay on DU-145 prostate it was 113%; in the assay with K-562 leukemia it was 108%; in the assay with MALME-3M melanoma, 108%; in the assay with MDA-MB-231 breast, 111%. Also, the growth with RXF 393 renal was 102%; with SF-268 CNS, 100%; in the assay with SF-295 CNS, 99.3%; with SF-539 CNS, 109%; in the assay with M14 melanoma it was 105%.
Take `ClCCn1cnc2c(SCc3ccccc3Cl)ncnc21`: the growth in the assay with NCI-H23 lung is 53.1%; with NCI-H226 lung it was 57%; in the assay with NCI-H322M lung it was 40.4%; in the assay with HOP-62 NSCLC it was 64%; with NCI-H460 lung, 2.49% (active); in the assay with HOP-92 NSCLC, 62.3%. Further, the growth is 40.1% in the assay with A549/ATCC NSCLC; 33% with 786-0 renal; 41.7% in the assay on COLO 205 colon; 25.4% in the assay on DU-145 prostate; 13% in the assay with K-562 leukemia; 43% in the assay on MALME-3M melanoma. The growth in the assay with MDA-MB-231 breast was 66.5%; in the assay with SF-268 CNS, 31.3%; in the assay with SF-295 CNS, 8.93% (active); with SF-539 CNS it was 30.9%; with UACC-257 melanoma it was 58.7%.
As to `COc1cc2ccc(C(C)=O)cc2cc1OC`, the growth was 99.5% in the assay with NCI-H23 lung; 81.4% with NCI-H226 lung; 104% in the assay on NCI-H322M lung; 81.8% in the assay with HOP-62 NSCLC; 100% with NCI-H460 lung; 86% in the assay with HOP-92 NSCLC. The growth in the assay on 786-0 renal is 107%; in the assay on COLO 205 colon, 97.1%; with DU-145 prostate, 111%; in the assay on K-562 leukemia, 118%; in the assay on MALME-3M melanoma it was 107%; in the assay on MDA-MB-231 breast, 109%. For the same compound, the growth in the assay on SF-268 CNS was 101%; with SF-539 CNS, 95.6%; in the assay on M14 melanoma it was 110%.
Consider `Cc1cc(Nc2c3ccccc3nc3ccccc23)ccc1NS(C)(=O)=O`, for which the growth with NCI-H23 lung is 47%; in the assay with NCI-H226 lung, 41.8%; with NCI-H322M lung it was 34.3%; with HOP-62 NSCLC it was 36.9%; in the assay on NCI-H460 lung, 14.4%; with HOP-92 NSCLC it was -5.41% (active). For the same compound, the growth in the assay with 786-0 renal was 39.8%; in the assay with COLO 205 colon, 18.3%; in the assay on DU-145 prostate it was 29.3%; in the assay with K-562 leukemia, 17.7%; in the assay with MALME-3M melanoma, 44.1%; with MDA-MB-231 breast, 50%. The growth is 35% in the assay on RXF 393 renal; 37.5% in the assay with SF-268 CNS; 34.4% with SF-295 CNS; 15% in the assay with SF-539 CNS; 45.1% in the assay on M14 melanoma.
In the case of `COC(=O)[C@@H](Cc1c[nH]c2ccccc12)NC(=O)/C=C/c1ccccc1`, the growth with NCI-H23 lung is 39.4%; with NCI-H226 lung, 60.2%; in the assay with NCI-H322M lung, 33.8%; in the assay on HOP-62 NSCLC it was 19%; with NCI-H460 lung, 9.94% (active); with HOP-92 NSCLC, 54.6%. The growth was 28.8% with 786-0 renal; 97.3% in the assay with COLO 205 colon; 12% in the assay with DU-145 prostate; 15.9% in the assay on K-562 leukemia; 35.1% in the assay with MALME-3M melanoma; 37.7% in the assay with MDA-MB-231 breast. The growth with RXF 393 renal is -25.6% (active); in the assay on SF-268 CNS it was 42.9%; with SF-295 CNS, -1.2% (active); with SF-539 CNS, -66.8% (active); in the assay with M14 melanoma, -37.5% (active).
